Measurements: PubChem BioAssay (Tox21)
Values joined by “and” are separate entries in the source; they are usually repeats but may differ in a detail not shown here. Equal values may be shown once. Inconclusive results are not listed. A call without a number means that no potency is given here. Some compounds were tested as several samples or in several runs, with calls that do not always agree. Active and inactive are the calls of the source. Unless noted, calls follow the shape of the full dose curve.

What was measured:
[1] = Nuclear factor erythroid 2-related factor 2/antioxidant responsive element (Nrf2/ARE) small molecule agonists: qHTS cell viability counter screen in human keratinocytes (AID 1919968; active = well fitted cell-killing curve with a large enough effect in the repeat runs; also: nearly all actives have a fitted effect of over 55% in size)
Method in brief: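 CellTiter-Fluor fluorescence, read 1 h after reagent, gave viability in the same wells as the ARE-luciferase assay. KeratinoSens cells (1,500/well) had 23 h compound exposure at 37 C/5% CO2 following 5 h plating.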

[2] = Nuclear factor erythroid 2-related factor 2/antioxidant responsive element (Nrf2/ARE) small molecule agonists: luciferase reporter gene qHTS assay in human keratinocytes (AID 1919969); also: nearly all actives have a fitted effect of over 35% in size; also: potency is read from the fitted curve at half-maximal effect
[3] = G protein-coupled receptor (GPCR) small molecule agonists, calcium flux assay: HEK293 wild type cell line counter screen (AID 1920065)
Method in brief: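 Calcium flux counter screen: compound added in agonist mode at 15 concentrations in triplicate to dye-loaded parental HEK293 cells. Fluorescence (480/540) read kinetically for 3 min; ATP served as positive control.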

[4] = p53 small molecule agonists, cell-based qHTS assay with human liver microsomes (AID 1963577)
Method in brief: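 Cells carrying a p53-responsive bla reporter were rested 5 h (37 C, 5% CO2) before compound transfer. Human liver microsomes plus NADPH, 0.5 mg/mL final apiece, supplied metabolism during the 16 h 37 C exposure.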

[5] = p53 small molecule agonists, cell-based qHTS assay with rat liver microsomes (AID 1963578)
Method in brief: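 Fluorescence from a beta-lactamase reporter under a p53 response element was measured after cells had been incubated 16 h at 37 C with test compound and rat liver microsomes plus NADPH (0.5 mg/mL final each).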

[6] = p53 small molecule agonists, cell-based qHTS assay with human liver microsomes: qHTS cell viability counter screen (AID 1963579); also: nearly all actives have a fitted effect of over 45% in size
Method in brief: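 Seed p53RE-bla cells at 4,000 per well; incubate 5 h at 37 C; add compound, human liver microsomes and NADPH; incubate 16 h at 37 C; add CellTiter-Glo; after 30 min at room temperature, read luminescence.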

[7] = p53 small molecule agonists, cell-based qHTS assay with rat liver microsomes: qHTS cell viability counter screen (AID 1963580); also: nearly all actives have a fitted effect of over 45% in size
Method in brief: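 Rat liver microsome (0.5 mg/mL final) and NADPH (0.5 mg/mL final) co-incubation with compounds for 16 h at 37 C on HCT-116 p53RE-bla cells; cytotoxicity taken from intracellular ATP luminescence.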

[8] = p53 small molecule agonists, cell-based qHTS assay: qHTS cell viability counter screen (AID 1963581); also: nearly all actives have a fitted effect of over 45% in size
Method in brief: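 Counter screen read by CellTiter-Glo luminescence (ATP content, 30 min at room temperature), run in the same wells as the beta-lactamase reporter read. HCT-116 p53RE-bla cells saw compounds for 16 h at 37 C.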

[9] = p53 small molecule agonists, cell-based qHTS assay (AID 1963582; active = well fitted activation curve with a large enough effect in the signal ratio in the repeat runs, not every such curve was filed as active; the % refers to the signal ratio)
Method in brief: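 Read-out is beta-lactamase FRET fluorescence after 2 h at room temperature with LiveBLAzer B/G substrate. p53 response element-bla cells were treated 16 h at 37 C with compounds in DMSO, added 5 h after seeding.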

[10] = molecular target: 5-hydroxytryptamine receptor 2A (Homo sapiens) (UniProt P28223); assay: 5-hydroxytryptamine receptor 2A (HTR2A) small molecule antagonists, cell-based qHTS assay (AID 1963586); also: nearly all actives have a fitted effect of over 45% in size
5-hydroxytryptamine receptor 2A (Homo sapiens), sequence (P28223 whole entry, looked up): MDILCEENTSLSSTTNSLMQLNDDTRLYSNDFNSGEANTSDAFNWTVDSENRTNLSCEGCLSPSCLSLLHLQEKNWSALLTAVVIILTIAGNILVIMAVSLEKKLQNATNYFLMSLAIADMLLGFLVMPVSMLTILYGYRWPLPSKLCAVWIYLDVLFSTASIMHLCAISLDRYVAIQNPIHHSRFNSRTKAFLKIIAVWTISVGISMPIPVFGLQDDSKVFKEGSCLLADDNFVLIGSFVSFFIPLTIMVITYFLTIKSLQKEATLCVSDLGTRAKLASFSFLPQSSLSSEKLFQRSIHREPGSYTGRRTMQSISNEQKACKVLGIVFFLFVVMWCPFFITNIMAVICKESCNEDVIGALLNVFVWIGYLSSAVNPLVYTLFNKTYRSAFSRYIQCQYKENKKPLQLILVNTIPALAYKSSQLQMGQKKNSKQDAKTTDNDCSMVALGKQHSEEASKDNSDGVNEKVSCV
Method in brief: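 CHO cells stably expressing human HTR2A were plated for 18 h at 37 C, then loaded with calcium dye for 1 h. Compounds were preincubated 5 min at room temperature before DOI (4 nM solution) was added. Kinetic fluorescence was read for 3 min.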

[11] = molecular target: 5-hydroxytryptamine receptor 2A (Homo sapiens) (UniProt P28223); assay: 5-hydroxytryptamine receptor 2A (HTR2A) small molecule agonists, cell-based qHTS assay (AID 1963587); also: nearly all actives have a fitted effect of over 30% in size; also: potency is read from the fitted curve at half-maximal effect
Method in brief: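 Kinetic calcium-flux fluorescence (2 min, 1 sec intervals) after compound addition in agonist mode. HTR2A-CHO cells were cultured 18 h, then dye-loaded 1 h at 37 C.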

[12] = molecular target: Muscarinic acetylcholine receptor M1 (Homo sapiens) (UniProt P11229); assay: Cholinergic receptor muscarinic 1 (CHRM1) small molecule antagonists, cell-based qHTS assay (AID 1963588); also: nearly all actives have a fitted effect of over 40% in size
Muscarinic acetylcholine receptor M1 (Homo sapiens), sequence (P11229 whole entry, looked up): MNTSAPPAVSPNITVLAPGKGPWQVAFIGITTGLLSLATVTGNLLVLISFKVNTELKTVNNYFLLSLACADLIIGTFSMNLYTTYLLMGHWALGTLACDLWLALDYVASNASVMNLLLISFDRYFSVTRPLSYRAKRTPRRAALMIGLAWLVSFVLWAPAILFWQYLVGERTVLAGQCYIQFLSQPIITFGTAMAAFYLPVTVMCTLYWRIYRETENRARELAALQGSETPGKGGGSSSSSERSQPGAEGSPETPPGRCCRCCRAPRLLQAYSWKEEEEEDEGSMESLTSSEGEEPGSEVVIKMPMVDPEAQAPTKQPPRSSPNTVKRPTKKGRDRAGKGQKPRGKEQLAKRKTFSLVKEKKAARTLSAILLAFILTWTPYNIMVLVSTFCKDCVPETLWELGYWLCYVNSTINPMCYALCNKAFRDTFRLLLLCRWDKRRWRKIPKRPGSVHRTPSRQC
Method in brief: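 Compounds were tested at 15 concentrations in three independent runs. Dye-loaded CHRM1-CHO cells were exposed 5 min at room temperature before stimulation by acetylcholine added at 50nM. Intracellular calcium was read kinetically on FDSS for 3 min.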

[13] = molecular target: Muscarinic acetylcholine receptor M1 (Homo sapiens) (UniProt P11229); assay: Cholinergic receptor muscarinic 1 (CHRM1) small molecule agonists, cell-based qHTS assay (AID 1963589); also: nearly all actives have a fitted effect of over 35% in size
Method in brief: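 Agonist-mode calcium-flux screen: compounds at 15 concentrations, three independent runs, were pin-transferred onto dye-loaded human CHRM1-CHO cells. Fluorescence was then recorded kinetically every second over minutes.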

[14] = cAMP Responsive Elements (CRE) small molecule agonists, cell-based qHTS assay (AID 1963590)
Method in brief: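 Agonist mode: compound added to CRE-bla HEK 293T cells (2,000/well, 18 h after plating) for 3 h at 37 C/5% CO2. Reporter activity detected via FRET beta-lactamase substrate, 2 h room-temperature loading.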

[15] = cAMP Responsive Elements (CRE) small molecule antagonists, cell-based qHTS assay (AID 1963591; active = well fitted inhibition curve with a large enough effect in the signal ratio in the repeat runs, not every such curve was filed as active; the % refers to the signal ratio)
Method in brief: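 Antagonist mode: compounds are added alongside the adenylyl cyclase activator NKH477 (0.25 uM final) to CRE-bla HEK293T cells for 3 h. LiveBLAzer FRET substrate, 2 h at room temperature, reports bla expression.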

[16] = molecular target: Beta-2 adrenergic receptor (Homo sapiens) (UniProt P07550); assay: Adrenergic beta2 receptor (ADRB2) small molecule antagonists, cell-based qHTS assay (AID 1963592); also: series mostly up to about 92 µM; nearly all actives have a fitted effect of over 50% in size
Beta-2 adrenergic receptor (Homo sapiens), sequence (P07550 whole entry, looked up): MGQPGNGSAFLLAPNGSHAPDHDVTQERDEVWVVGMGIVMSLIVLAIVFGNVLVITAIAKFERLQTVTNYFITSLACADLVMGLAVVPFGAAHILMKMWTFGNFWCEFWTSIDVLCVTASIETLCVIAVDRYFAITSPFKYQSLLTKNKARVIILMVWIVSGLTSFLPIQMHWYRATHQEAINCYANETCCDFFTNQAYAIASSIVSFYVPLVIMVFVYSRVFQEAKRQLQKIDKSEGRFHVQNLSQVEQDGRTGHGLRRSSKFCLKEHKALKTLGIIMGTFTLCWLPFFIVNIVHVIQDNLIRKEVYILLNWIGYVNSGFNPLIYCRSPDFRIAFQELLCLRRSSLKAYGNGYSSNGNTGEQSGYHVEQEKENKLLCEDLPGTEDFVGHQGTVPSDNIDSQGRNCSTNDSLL
Method in brief: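 Assay format: CHO-ADRB2 cells, 18-20hr seeding at 37C/5% CO2, then compound plus 1nM isoproterenol agonist mix for 0.5hr RT. Homogeneous time-resolved fluorescence cAMP detection after 1hr, expressed as 665/615 nm ratio.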

[17] = molecular target: Beta-2 adrenergic receptor (Homo sapiens) (UniProt P07550); assay: Adrenergic beta2 receptor (ADRB2) small molecule agonists, cell-based qHTS assay (AID 1963593);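 also: CHO cells stably overexpressing human ADRB2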
Method in brief: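 CHO cells stably over-expressing ADRB2 were plated overnight at 37C, then dosed with compounds plus a stimulation mix containing 100uM IBMX and 25uM Ro-20-1724 for 0.5hr at room temperature. cAMP was measured by HTRF competition, 1hr.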

[18] = molecular target: D(2) dopamine receptor (Homo sapiens) (UniProt P14416); assay: Dopamine D2 receptor (DRD2) small molecule agonists, cell-based qHTS assay (AID 1963594); also: nearly all actives have a fitted effect of over 35% in size
D(2) dopamine receptor (Homo sapiens), sequence (P14416 whole entry, looked up): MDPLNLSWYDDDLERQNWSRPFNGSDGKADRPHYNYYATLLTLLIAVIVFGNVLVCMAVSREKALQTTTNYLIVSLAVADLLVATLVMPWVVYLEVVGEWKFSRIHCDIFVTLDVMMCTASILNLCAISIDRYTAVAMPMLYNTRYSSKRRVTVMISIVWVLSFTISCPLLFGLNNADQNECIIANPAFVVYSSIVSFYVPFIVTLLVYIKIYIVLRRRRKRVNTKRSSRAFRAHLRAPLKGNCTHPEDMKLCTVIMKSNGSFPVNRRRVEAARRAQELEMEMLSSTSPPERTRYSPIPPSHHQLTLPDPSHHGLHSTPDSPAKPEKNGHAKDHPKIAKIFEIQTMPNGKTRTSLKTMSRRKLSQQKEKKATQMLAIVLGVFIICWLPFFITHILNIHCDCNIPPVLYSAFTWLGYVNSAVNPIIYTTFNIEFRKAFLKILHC
Method in brief: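 cAMP accumulation in DRD2-HEK293 cells measured by HTRF after 1 h detection; compounds added 10 min before NKH477 (200nM […]) forskolin-analogue stimulation, 30 min at room temperature, with Ro20-1724 present at 0.1 mM final.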

[19] = molecular target: D(2) dopamine receptor (Homo sapiens) (UniProt P14416); assay: Dopamine D2 receptor (DRD2) small molecule antagonists, cell-based qHTS assay (AID 1963595; active = well fitted inhibition curve with a large enough effect in the signal ratio in the repeat runs, with a control signal flat; the % refers to the signal ratio)
Method in brief: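 Antagonist mode in DRD2-HEK293 cells: after compound addition with 0.1 mM Ro20-1724, cells received quinpirole (12 nM) and NKH477 (200 nM) for 30 min at room temperature; HTRF cAMP read after 1 h detection.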

[20] = molecular target: Gonadotropin-releasing hormone receptor (Homo sapiens) (UniProt P30968); assay: Human gonadotropin-releasing hormone receptor (GnRHR) small molecule agonists, calcium flux assay in GnRHR-HEK293 cells (AID 1920063); also: nearly all actives have a fitted effect of over 35% in size
Gonadotropin-releasing hormone receptor (Homo sapiens), sequence (P30968 whole entry, looked up): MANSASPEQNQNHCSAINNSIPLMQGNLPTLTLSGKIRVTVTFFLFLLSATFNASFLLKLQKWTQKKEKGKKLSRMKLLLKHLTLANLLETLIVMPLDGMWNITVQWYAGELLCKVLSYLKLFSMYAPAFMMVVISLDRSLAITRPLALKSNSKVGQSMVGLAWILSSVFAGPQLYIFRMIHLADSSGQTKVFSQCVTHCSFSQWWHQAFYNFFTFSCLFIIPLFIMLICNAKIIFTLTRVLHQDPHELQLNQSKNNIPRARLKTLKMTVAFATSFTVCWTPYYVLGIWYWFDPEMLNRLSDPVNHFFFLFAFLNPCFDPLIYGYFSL
Method in brief: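 Agonist mode: compounds at 15 concentrations, in triplicate, went onto calcium dye-loaded GnRHR-HEK293 cells. Intracellular calcium was then followed as 480/540 nm fluorescence at 1 s intervals over 3 min.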

CCCCOCCOCCOCCCC
Potency [1]: inactive
Potency [2]: inactive
Potency [3]: inactive
Potency [4]: inactive
Potency [5]: inactive
Potency [6]: inactive
Potency [7]: inactive
Potency [8]: inactive
Potency [9]: inactive
Potency [10]: inactive
Potency [11]: inactive
Potency [12]: inactive
Potency [13]: inactive
Potency [14]: inactive
Potency [15]: inactive
Potency [16]: inactive
Potency [17]: inactive
Potency [18]: inactive
Potency [19]: inactive

Nc1ccc(N)c(Cl)c1
Potency [1]: inactive
Potency [2]: 54.4 µM (active) and 27.3 µM (active)
Potency [3]: inactive
Potency [4]: inactive
Potency [5]: inactive
Potency [6]: inactive
Potency [7]: inactive
Potency [8]: inactive
Potency [9]: inactive
Potency [10]: inactive
Potency [11]: inactive and 21.9 µM (active)
Potency [12]: inactive

O=C1NC2NC(=O)NC2N1 (centres undefined)
Potency [1]: inactive
Potency [2]: inactive
Potency [3]: inactive
Potency [4]: inactive
Potency [5]: inactive
Potency [6]: inactive
Potency [7]: inactive
Potency [8]: inactive
Potency [9]: inactive
Potency [10]: inactive
Potency [11]: inactive
Potency [12]: inactive
Potency [13]: inactive
Potency [14]: inactive
Potency [15]: inactive
Potency [16]: inactive
Potency [18]: inactive

O=C1OC(=O)c2c(Cl)c(Cl)c(Cl)c(Cl)c21
Potency [1]: inactive
Potency [2]: inactive
Potency [3]: inactive
Potency [4]: inactive
Potency [5]: inactive
Potency [6]: inactive
Potency [7]: inactive
Potency [8]: inactive
Potency [9]: inactive
Potency [10]: inactive
Potency [11]: inactive
Potency [12]: inactive
Potency [13]: inactive
Potency [14]: inactive
Potency [15]: inactive
Potency [16]: inactive
Potency [17]: inactive
Potency [18]: inactive
Potency [19]: inactive

CCN(Cc1cccc(S(=O)(=O)O)c1)c1ccccc1
Potency [1]: inactive
Potency [2]: inactive
Potency [3]: inactive
Potency [4]: inactive
Potency [5]: inactive
Potency [6]: inactive
Potency [7]: inactive
Potency [8]: inactive
Potency [9]: inactive
Potency [10]: inactive
Potency [11]: inactive
Potency [12]: inactive
Potency [13]: inactive
Potency [14]: inactive
Potency [15]: inactive
Potency [16]: inactive
Potency [18]: inactive

NC(=O)c1ncn([C@@H]2O[C@H](CO)[C@@H](O)[C@H]2O)c1O
Potency [1]: inactive
Potency [2]: inactive
Potency [3]: inactive
Potency [4]: inactive
Potency [5]: inactive
Potency [6]: inactive
Potency [7]: inactive
Potency [8]: inactive
Potency [9]: inactive
Potency [10]: inactive
Potency [11]: inactive
Potency [12]: inactive
Potency [13]: inactive
Potency [14]: inactive
Potency [15]: inactive
Potency [16]: inactive
Potency [18]: inactive
Potency [19]: inactive

COC(=O)c1ccc2cc(C(=O)OC)ccc2c1
activity change, negative = cytotoxicity [1]: 1.05% [at 19 µM] (inactive)
activity, positive = activation [2]: 20.6% [at 19 µM] (inactive)
activity change [20]: 0.0273% [at 11.8 µM, stronger effect = higher value] (inactive)
activation [4]: -11.1% [at 13.5 µM] (inactive)
activation [5]: -1.04% [at 13.6 µM] (inactive)
activity change, negative = cytotoxicity [6]: -6.68% [at 13.5 µM] (inactive)
activity change, negative = cytotoxicity [7]: -1.51% [at 13.5 µM] (inactive)
activity change, negative = cytotoxicity [8]: 11% [at 13.5 µM] (inactive)
activation [9]: -2.37% [at 13.5 µM] (inactive)
activity, negative = inhibition [10]: 2.21% [at 12.7 µM] (inactive)
activation [11]: -0.775% [at 15.9 µM] (inactive)
activity, negative = inhibition [12]: -8% [at 12.6 µM] (inactive)
activation [13]: 0.0556% [at 15.8 µM] (inactive)
activation [14]: -2.52% [at 19 µM] (inactive)
activity change, negative = inhibition [15]: -4.98% [at 18.9 µM] (inactive)
activity change, negative = inhibition [16]: -9.16% [at 19 µM] (inactive)
activation [17]: 21.2% [at 19 µM] (inactive)
activation [18]: -0.16% [at 19 µM] (inactive)
activity change, negative = inhibition [19]: -2.05% [at 18.9 µM] (inactive)

O=C(O)/C=C/c1ccccc1
Potency [1]: inactive
Potency [2]: inactive
Potency [20]: inactive
Potency [4]: inactive
Potency [5]: inactive
Potency [6]: inactive
Potency [7]: inactive
Potency [8]: inactive
Potency [9]: inactive
Potency [10]: inactive
Potency [11]: inactive
Potency [12]: inactive
Potency [13]: inactive
Potency [14]: inactive
Potency [16]: inactive
Potency [17]: inactive
Potency [18]: inactive
Potency [19]: inactive
